# Rows were chosen to be rich in hits. Some 21% of all compounds tested hit in one or more screens of this group.
# Shiga inhibitor: A qHTS for Small Molecule Inhibitors of Shiga Toxin; Vero cells, Shiga toxin protein synthesis inhibition reporter; inhibition, % at 38.7 µM; 290,000 tested, 9.2% active; AID 2315, 2010; in the data active means inhibition mostly above about 28%, no sharp cut-off; inactive means mostly below about 43%
# CHX counter: Cycloheximide Counterscreen for Small Molecule Inhibitors of Shiga Toxin; cell reporter, cycloheximide protein synthesis inhibition counterscreen; max response, %; 300,000 tested, 12% active; in the data active means max response mostly above about 13%, no sharp cut-off; inactive means mostly below about 14%; further: read at 38.3 µM for the half of the compounds with a filed dose
# NS1 function inh: qHTS Assay for Inhibitors of Influenza NS1 Protein Function; AID 2326, 2010; Potency, µM (top dose mostly 46.1 µM); 270,000 tested, 0.4% active; calls by dose curve; further: actives are rising curves; nearly all actives have a fitted effect of over 50% in size
#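 OD600 was taken as the measure of yeast growth restored by compound in an NS1-expressing S. cerevisiae strain. Cells had been washed out of glucose medium and diluted 1:100 into galactose -URA medium, pH 6.0.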
# Pf growth 48h: Primary qHTS for delayed death inhibitors of the malarial parasite plastid, 48 hour incubation; P. falciparum luciferase growth in erythrocytes, 48 h; Potency, µM (titrated, usually from 28.7 µM), usual class: inhibitors; 310,000 tested, 5.9% active; AID 504832, 2011
#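 First compound was added to culture medium, then infected red cells at 0.1% parasitemia and 2% hematocrit (final). After incubation at 37 C under 5% CO2, luciferase detection reagent was dispensed and light output recorded.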
# Pf growth 96h: Primary qHTS for delayed death inhibitors of the malarial parasite plastid, 96 hour incubation. Potency, µM (highest dose often 28.7 µM), most hits filed as inhibitors. 320,000 tested, 6.9% active. P. falciparum luciferase reporter growth, 96 h. AID 504834, 2011
#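 Cell-based qHTS: luciferase-tagged P. falciparum in erythrocytes (2% hematocrit, 0.05% parasitemia final) incubated with compounds for 96 hours, 37 C, 5% CO2; luciferase detection reagent then added and luminescence measured.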
# Giardia FBPA inh-1: qHTS Assay for Inhibitors of Fructose-1,6-bisphosphate Aldolase from Giardia Lamblia; A8B2U2; purified Giardia FBPA; Potency, µM (series often up to 59.6 µM), actives largely listed as inhibitors; 290,000 tested, 0.71% active; further: nearly all actives have a fitted effect of over 55% in size
# Target sequence (A8B2U2 whole entry, looked up): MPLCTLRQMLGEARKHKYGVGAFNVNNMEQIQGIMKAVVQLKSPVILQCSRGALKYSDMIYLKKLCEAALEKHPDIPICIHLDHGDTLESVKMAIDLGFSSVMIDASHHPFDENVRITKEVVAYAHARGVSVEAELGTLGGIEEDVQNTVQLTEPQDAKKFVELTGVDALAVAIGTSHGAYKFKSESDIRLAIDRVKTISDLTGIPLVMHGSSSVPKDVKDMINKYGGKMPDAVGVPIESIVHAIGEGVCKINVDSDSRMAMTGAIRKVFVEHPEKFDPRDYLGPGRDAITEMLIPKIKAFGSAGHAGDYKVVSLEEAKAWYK
#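 Giardia FBPA (40 nM reagent) was preincubated 10 min at RT with compound (up to 57.5 uM final), then substrate plus GAPDH/TPI/NAD/arsenate coupling system with diaphorase/resazurin was added; resorufin fluorescence (525/598 nm) was read after 20 min.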
# Giardia growth: qHTS Assay for Inhibitors of Fructose-1,6-bisphosphate Aldolase from Giardia Lamblia: Giardia lamblia growth inhibition | Potency, µM (doses to about 57.5 µM), hits mostly inhibitors | AID 2785, 2010 | 1,500 tested, 5% active | shares compounds with Giardia FBPA inh-1 | Giardia lamblia trophozoite growth inhibition;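 further: trophozoites exposed to compound for 48 h at 37 °C; nearly all actives have a fitted effect of over 70% in size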
# Mammalian tox: qHTS Assay for Inhibitors of Fructose-1,6-bisphosphate Aldolase from Giardia Lamblia: Mammalian cellular toxicity; Potency, µM (doses to about 57.5 µM), actives largely listed as inhibitors; 1,500 tested, 4% active; shares compounds with Giardia FBPA inh-1; AID 2786, 2010; mammalian cell viability counter-screen, qHTS;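 further: Chinese hamster ovary cells used as mammalian cytotoxicity surrogate; viability measured as cellular ATP by luminescence; compound exposure lasted 48 h before reading; nearly all actives have a fitted effect of over 60% in size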
# Giardia FBPA inh-2: qHTS Assay for Inhibitors of Fructose-1,6-bisphosphate Aldolase from Giardia Lamblia: Primary screen confirmation. Potency, µM (doses to about 57.5 µM), actives largely listed as inhibitors. purified Giardia aldolase enzyme activity, qHTS. 1,500 tested, 5% active. shares compounds with Giardia FBPA inh-1; further: nearly all actives have a fitted effect of over 45% in size
# Rabbit FBPA inh: qHTS Assay for Inhibitors of Fructose-1,6-bisphosphate Aldolase from Giardia Lamblia: Rabbit FBPA Selectivity | Potency, µM (highest dose often 57.5 µM), most hits filed as inhibitors | Rabbit muscle FBPA enzyme inhibition, selectivity counter-screen | shares compounds with Giardia FBPA inh-1 | 1,500 tested, 4% active; further: nearly all actives have a fitted effect of over 60% in size
# Target sequence (P00883 whole entry, looked up): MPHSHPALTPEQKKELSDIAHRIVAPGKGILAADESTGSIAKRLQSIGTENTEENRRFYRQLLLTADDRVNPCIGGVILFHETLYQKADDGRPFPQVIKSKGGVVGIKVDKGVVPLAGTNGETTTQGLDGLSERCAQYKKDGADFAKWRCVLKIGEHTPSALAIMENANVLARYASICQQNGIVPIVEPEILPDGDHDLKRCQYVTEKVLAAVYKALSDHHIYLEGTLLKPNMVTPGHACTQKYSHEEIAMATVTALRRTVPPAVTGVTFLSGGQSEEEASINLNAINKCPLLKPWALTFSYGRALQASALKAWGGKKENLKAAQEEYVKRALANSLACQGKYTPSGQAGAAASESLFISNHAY
# GAPDH coupling: qHTS Assay for Inhibitors of Fructose-1,6-bisphosphate Aldolase from Giardia Lamblia: Coupling assay counterscreen confirmation | AID 2795, 2010 | shares compounds with Giardia FBPA inh-1 | 1,500 tested, 6% active | GAPDH coupling enzyme counterscreen, biochemical, qHTS | Potency, µM (doses to about 57.5 µM), actives largely listed as inhibitors; further: nearly all actives have a fitted effect of over 55% in size
# A number is an active result; n = inactive; u = inconclusive; x = not tested or not shown; [ ] = dose if it differs, or a comment. Unless noted, the call rests on the fitted dose curve; in most records, active means well fitted curve in the direction sought with a large enough effect; inconclusive means small, poorly fitted or top-dose-only effect, or another doubt; inactive means no such curve, though single readings can be large; an effect the other way counts as inactive or inconclusive.
SMILES,Shiga inhibitor,CHX counter,NS1 function inh,Pf growth 48h,Pf growth 96h,Giardia FBPA inh-1,Giardia growth,Mammalian tox,Giardia FBPA inh-2,Rabbit FBPA inh,GAPDH coupling
Cc1ccc(NC(=O)CN(C)CC(=O)Nc2cccc(F)c2)cc1S(=O)(=O)N1CCCCCC1,n,n,n,n,u,15.8µM,n,n,n,n,n
CC(C)c1cccc(OCCCCN(C)C)c1,n,n,x,n,n,16µM,u,n,n,n,n
Cc1cccc(NC2=C/C(=N/S(=O)(=O)c3cccs3)c3ccccc3C2=O)c1,n,14.5,n,0.522µM,n,0.199µM,15.8µM,20µM,u,n,2.51µM
CNC(=S)N/N=C(\C)c1cccc(C(F)(F)F)c1,n,n,n,n,u,n,x,x,x,x,x
COCc1cc(=O)n2[nH]c(-c3ccsc3-n3c(C)ccc3C)cc2n1,n,n,n,x,n,n,x,x,x,x,x
COc1ccc(/C=N/NC(=O)c2cc(-c3ccccc3)nc3ccccc23)cc1O,n,n,n,n,u,n,x,x,x,x,x
Cn1cnc(Sc2ncnc3nc[nH]c23)c1[N+](=O)[O-],n,n,n,n,n,14µM,u,n,n,n,n
O=C(O)Cn1cnc2c(=S)nc[nH]c21,n,n,n,n,n,3.54µM,n,n,n,n,n
O=c1cc2oc3cc(O)c(O)cc3c(-c3ccccc3O)c-2cc1O,n,n,n,4.1µM,3.7µM,16µM,n,n,u,n,n
Cn1c(=O)c2c(nc(NN=C3CCCC3)n2C)n(C)c1=O,n,n,n,n,n,15.8µM,n,n,n,n,n
O=[N+]([O-])c1ccc(OCC(O)CN(CCO)CCO)cc1 (stereo unspecified),n,n,n,n,n,n,x,x,x,x,x
CCn1c(SCC(=O)c2ccc(O)c(O)c2)nnc1-c1ccccc1,n,34,n,u,u,2.2µM,n,n,n,n,n
Cc1ccc(Nc2nc3c(c(=O)[nH]2)CCCC3)cc1,n,n,n,u,u,n,x,x,x,x,x
O=C1/C(=C/c2ccco2)SC(=S)N1c1cccnc1,n,n,n,n,n,8.89µM,u,n,n,n,n
CC1CN(S(=O)(=O)c2ccc(C(=O)Nc3nnc(-c4ccco4)o3)cc2)CC(C)O1 (stereo unspecified),n,n,n,u,u,17.7µM,n,n,n,n,n
CCc1oc(C(=O)OC)cc1CSC(=N)N,n,n,n,u,u,17.7µM,n[10.4 µM],n,n,n,n
Cc1nc2ccc(NC(=O)N3CCN(c4ccccn4)CC3)cc2s1,n,n,n,n,u,n,x,x,x,x,x
CCn1c(CSc2n[nH]c(N)n2)nc2cc(C(=O)O)ccc21,n,n,x,n,n,16µM,n,n,n,n,n
CCCCCn1cnc2c(=S)nc(N)[nH]c21,n,n,n,u,u,2.8µM,n,n,n,n,n
CC(=O)OCC(=O)[C@@]1(O)CCC2C3CC(C)C4=CC(=O)C=CC4(C)C3C(O)CC21C (stereo partly specified),x,x,x,x,x,n,x,x,x,x,x
COc1ccc(OC)c(CNc2ncc(-c3cccc([N+](=O)[O-])c3)n2C)c1,n,n,n,n,n,28.2µM,u,n,n,n,n
O=C(CSc1n[nH]c(-c2cccnc2)n1)Nc1ccccc1[N+](=O)[O-],n,n,n,n,n,25µM,u,n,n,n,n
CN(CCCCCCN(C)Cc1ccccc1O)Cc1ccccc1O,n,n,n,u,u,28.2µM,u,n,n,n,n
CCCCCCCCCCCCCCC[C@@H](O)[C@@H](N)CO,x,x,x,x,x,n,x,x,x,x,x
C=CCNC(=O)N1CCCC(N2CCN(c3ccccc3OC)CC2)C1 (stereo unspecified),n,n,n,n,n,n,x,x,x,x,x
SMILES,Shiga inhibitor,CHX counter,NS1 function inh,Pf growth 48h,Pf growth 96h,Giardia FBPA inh-1,Giardia growth,Mammalian tox,Giardia FBPA inh-2,Rabbit FBPA inh,GAPDH coupling
C=CCc1cc(C=O)cc(OCC)c1O,n,n,n,n,n,n,x,x,x,x,x
N/C(Cn1cncn1)=N\NC(=O)C(=O)Nc1cccc(C(F)(F)F)c1,n,n,n,n,n,n,x,x,x,x,x
C=CCn1c(SCC(=O)c2ccc(O)c(O)c2)nnc1-c1cccnc1,n,n,n,n,n,16µM,n[10.4 µM],n,n,n,n
Nc1ncnc2c1ncn2CCCCC(=O)O,x,x,n,x,x,x,x,x,x,x,x
O=C(CN1CCOCC1)N1CCCc2ccccc21,n,n,n,n,u,13µM,u,n,n,n,n
CCCC(=O)NC(c1ccco1)c1cc([N+](=O)[O-])c2cccnc2c1O (stereo unspecified),n,n,x,u,n,7.1µM,u,n,n,n,u
CCCc1nnc(NC(=O)CSc2nnc(-c3ccco3)n2C)s1,n,n,n,n,n,n,x,x,x,x,x
CCc1ccc(OCCn2ccnc2)cc1,n,n,n,n,u,25.1µM,u,n,n,n,n
CCN(Cc1ccncc1)C(=O)c1cc(COc2ccc(C)c(C)c2)on1,n,n,n,u,n,x,x,x,x,x,x
O=C(Nc1nccc(-c2cccs2)n1)c1ccccc1Cl,53,32,n,n,n,7.9µM,n,n,25µM,25µM,16µM
COc1ccc(NC(=O)Nc2ccc(N3CCOCC3)c3nonc23)c(OC)c1,n,n,x,n,n[5.75 µM],5µM,u,n,n,n,n
Cc1ccc(S(=O)(=O)N(C)C)cc1NC(=O)CN1C(=O)NC2(CCCc3ccccc32)C1=O (stereo unspecified),n,n,n,n,n,n,x,x,x,x,x
O=c1oc2cc(O[C@@H]3OC[C@@H](O)[C@H](O)[C@H]3O)ccc2c2ccccc12,n,n,n,n[0.00184 µM],n,n,x,x,x,x,x
COc1cc(NC(=S)NCCCO)c(OC)cc1Cl,n,n,n,n,u,n,x,x,x,x,x
Cc1ccc(Nc2cc(C)nn2-c2nc(C)cc(=O)[nH]2)cc1,n,n,n,u,n,n,u,2.91µM,n,n,n

# Screening results (PubChem BioAssay)
